Laboratory results reported in PMC4336329 (PLoS ONE, 2015).
Hit rate of the full screen: of about 310,000 compounds, about 14,000 (4.5%) showed an effect of 50% or more. Effects have a minus sign here. The entries come from a sample that favours strong results as a whole.

target: human ether-à-go-go-related gene (hERG) potassium channel (human, UniProt Q12809); assay: primary screen, population patch clamp on CHO cells stably expressing hERG; higher = less effect of the substance
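Further: peak tail current of the secondary pulse compared with the same well before compound.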

Chain of human ether-à-go-go-related gene (hERG) potassium channel (Q12809 whole entry, looked up): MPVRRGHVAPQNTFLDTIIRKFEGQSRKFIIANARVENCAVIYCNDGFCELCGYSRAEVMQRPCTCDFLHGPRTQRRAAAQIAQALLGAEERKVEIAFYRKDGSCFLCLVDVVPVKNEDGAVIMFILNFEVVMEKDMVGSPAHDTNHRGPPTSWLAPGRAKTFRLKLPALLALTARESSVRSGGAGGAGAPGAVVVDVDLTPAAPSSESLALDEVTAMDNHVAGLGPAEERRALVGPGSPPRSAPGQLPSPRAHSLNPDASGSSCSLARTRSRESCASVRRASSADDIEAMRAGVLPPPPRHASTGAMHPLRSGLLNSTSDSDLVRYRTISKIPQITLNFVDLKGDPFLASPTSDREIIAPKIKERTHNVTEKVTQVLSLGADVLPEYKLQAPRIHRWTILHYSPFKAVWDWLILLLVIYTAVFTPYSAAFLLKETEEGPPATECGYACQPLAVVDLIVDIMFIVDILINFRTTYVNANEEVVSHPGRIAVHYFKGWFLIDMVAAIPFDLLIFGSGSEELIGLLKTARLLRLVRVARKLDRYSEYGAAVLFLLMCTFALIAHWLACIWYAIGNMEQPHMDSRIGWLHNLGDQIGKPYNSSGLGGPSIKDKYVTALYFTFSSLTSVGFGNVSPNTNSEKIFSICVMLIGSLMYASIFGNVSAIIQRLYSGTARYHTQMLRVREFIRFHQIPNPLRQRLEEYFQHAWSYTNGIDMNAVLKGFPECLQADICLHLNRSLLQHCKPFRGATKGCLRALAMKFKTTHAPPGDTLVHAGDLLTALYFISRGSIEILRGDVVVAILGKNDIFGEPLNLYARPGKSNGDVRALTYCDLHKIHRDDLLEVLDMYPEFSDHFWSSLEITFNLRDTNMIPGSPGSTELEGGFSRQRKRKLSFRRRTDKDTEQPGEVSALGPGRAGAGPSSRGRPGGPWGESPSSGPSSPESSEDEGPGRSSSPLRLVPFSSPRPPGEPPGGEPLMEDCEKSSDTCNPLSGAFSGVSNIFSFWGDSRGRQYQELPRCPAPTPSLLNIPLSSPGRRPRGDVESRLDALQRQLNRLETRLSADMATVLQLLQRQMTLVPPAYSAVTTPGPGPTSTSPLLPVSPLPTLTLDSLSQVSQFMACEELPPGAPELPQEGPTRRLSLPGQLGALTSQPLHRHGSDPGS

SMILES	hERG current change (%, negative = inhibition) at 10uM [%]
CC(=O)N1CCC2(CC1)C/C(=N\NC(=S)Nc1ccccc1C)c1cc(O)ccc1O2	-61.1
O=C1CCCC2=C1C(c1ccc(O)c(Br)c1)C1=C(CCCC1=O)N2c1ccccc1	-33
CC1CCN(C2CC(=O)N(c3ccc(Br)cc3Br)C2=O)CC1 (stereo not shown)	2.17
CCOC(=O)c1cc(C)n(-c2c(C)n(C)n(-c3ccccc3)c2=O)c1C	21.6
O=C(c1cc(-c2ccc(Cl)s2)nc2ccccc12)N1CCOCC1	-17
CCOC(=O)CN(C(=O)CN1CCC(n2nnc3cc(C)ccc32)CC1)c1ccccc1	-53.8
Fc1ccc(CSc2nnc3ccc(-c4ccncc4)nn23)cc1	-70.1
CC(C)C(C(=O)Nc1sc2c(c1C#N)CCCCC2)N1C(=O)c2ccccc2C1=O (stereo not shown)	4.7
O=C(CCc1ccc(F)c(F)c1)NC1CCCN(Cc2ccc(Cl)cc2)C1 (stereo not shown)	-66
CC(Oc1ccc2c(-c3ccccc3)cc(=O)oc2c1)C(=O)NCc1ccccn1 (stereo not shown)	-50.9
Cc1ccc(C(=O)N/C(=C\c2cccs2)C(=O)NCc2cccnc2)cc1	-58
COc1ccc(CCNC(=O)NCCc2c[nH]c3ccccc23)cc1OC	-3.31
CC(C)[C@H](NC(=O)c1ccco1)C(=O)OCC(=O)NC12CC3CC(CC(C3)C1)C2	-18.7
C=C(C)COc1ccc(-c2nc(N)ncc2-c2ccccc2OC)c(O)c1	-31.6
CCOC(=O)/C(=C/c1ccc(F)cc1)NC(C)=O	-7.91
O=C(CNC(=O)c1cccs1)c1ccc(Br)cc1	12.2
COc1ccc(CN2CCCC(C(=O)c3ccc(Cl)cc3)C2)cc1Cn1cncn1 (stereo not shown)	-78
Cc1occc1-c1nnc(SCC(=O)N2CCN(c3ccccc3)CC2)n1C	-27.8
C=CCn1c(SCC(=O)Nc2ccc3c(c2)OCO3)nnc1-c1ccccc1OC	-7.02
CCc1cc(=O)oc2c3c(cc(OCC(=O)NCCCOC)c12)OC(C)(C)CC3	8.45
N#CC1=C(N)OC2=C(C(=O)CC(c3ccco3)C2)C1c1ccc(OCc2c(F)cccc2Cl)cc1 (stereo not shown)	-1.84
CC(C)[C@@H](N)C(=O)N/N=C/c1ccc2nccnc2c1.Cl	17.1
O=C(/C=C/c1ccc(OCCCF)cc1)N1CCN(Cc2ccccc2)CC1	-65.6

SMILES	hERG current change (%, negative = inhibition) at 10uM [%]
CN(CCCS(=O)(=O)[O-])c1ccc(/C=C/c2ccc3ccccc3[n+]2C)cc1	19.6
Cc1cc2nc(N3CCN(C(=O)c4ccco4)CC3)sc2cc1C	0.152
O=C1/C(=C\c2ccsc2)NC(=S)N1c1ccccc1	15.4
COc1ccc(Oc2ncnc3sccc23)cc1	1.8
COc1cc2c(cc1OC)C(C1C(=O)CCCC1=O)N(C(=O)CCl)CC2 (stereo not shown)	14.1
Cc1cc(NC(=O)c2ccc(Cl)cc2)ccc1NC(=O)c1ccccc1Cl	9.97
Cc1ccccc1N1CC(C(=O)Nc2ccc(S(=O)(=O)N3CCCC3)cc2)CC1=O (stereo not shown)	3.59
Cc1ccc(Cc2nnc(SCC(=O)Nc3ccc(C)cc3C)[nH]c2=O)cc1	5.33
COc1ccc(Cl)cc1N1C(=O)C2CCCN2C1c1ccccc1F (stereo not shown)	-0.486
Cn1c(SCC(=O)c2ccccc2)nnc1-c1ccncc1	-0.277
COc1ccc(CN(C)Cc2nc(Cc3ccccc3Cl)no2)cc1OC	-10.9
COc1ccc(-n2c(SCC(=O)NNC(=O)c3ccc(C)cc3)nnc2-c2ccncc2)cc1	-58.6
COc1ccc2nc(C)cc(Nc3ccccc3O)c2c1.Cl	-20.3
COc1ccc(C)cc1NC(=O)c1ccc2c(=O)n3c(nc2c1)CCCCC3	-42.5
COc1cccc(NC(=O)N(CCN(C)C)C(C)c2cccnc2)c1 (stereo not shown)	-20.7
COc1ccc(NC(=S)NCCc2ccc(F)cc2)c(OC)c1	-19.4
O=C1N/C(=C\c2ccc(O)cc2)C(=O)c2ccccc21	-1.53
O=C(NC1CCCN(c2ccc(C(F)(F)F)cn2)C1)c1ccnc(Cl)c1 (stereo not shown)	-55.5
Cc1ccc(S(=O)(=O)c2cc3c(=O)n4ccccc4nc3n(CC3CCCO3)c2=N)cc1C (stereo not shown)	-50.8
OC1CCN(c2c3c(nc4cc(-c5ccc(F)cc5)nn24)CCC3)CC1	-7.45
CCOC(=O)C1CCCCN1Cc1ccc(C(F)(F)F)cc1 (stereo not shown)	7.75
CCc1ccccc1NC(=S)NC1CC2CCC(C1)N2Cc1ccc(F)cc1 (stereo not shown)	-42
CC1=CC(=O)C=C(C)C1=NOC(=O)c1cccc([N+](=O)[O-])c1	9.59

SMILES	hERG current change (%, negative = inhibition) at 10uM [%]
CCOc1ccc(CCNC(=O)C2CCN(c3nnc(-n4cccc4)s3)CC2)cc1OCC	-35.7
Cc1nc2sc3c(=O)[nH]nnc3c2c(C)c1Br	15.5
CC(=O)N1N=C(c2cccc([N+](=O)[O-])c2)OC1c1ccccc1Cl (stereo not shown)	-25.8
Cc1ccc(S(=O)(=O)NC(=O)c2cc(C)n(CCCn3ccnc3)c2C)cc1	-2.28
O=C(NC1CCS(=O)(=O)C1)N1CCCCC1 (stereo not shown)	13.2
Cc1ccc(C2(C)NC(=O)N(CC(=O)N3CCN(S(=O)(=O)c4cccs4)CC3)C2=O)cc1 (stereo not shown)	-31.9
Cc1ccc(-c2nc(CSCC(=O)NCCN3CCN(Cc4ccccc4)CC3)c(C)o2)cc1	-65.2
CC1CC(OCC(O)CN2CCCCC2C)CC(C)(C)C1.Cl (stereo not shown)	-25.8
Cc1ccc(Nc2ccc(C(=O)O)cc2[N+](=O)[O-])cc1	15.1
Cc1nc(C)n(CC(O)COc2ccc(C(=O)c3ccccc3)cc2)n1 (stereo not shown)	-6.4
Cc1ccc(S(=O)(=O)Nc2ccc3c(c2)nc(CCN2CCCCC2)n3C)cc1	-63.6
Cc1cc(-c2ccco2)n2c(nc3ccccc32)c1C#N	-25.9
O=C(CSc1nnc2c(Cl)cc(Cl)cn12)N1CCOCC1	-6.52
CCOC(=O)N1CCN(C(=O)CSc2nc3c([nH]c4ccccc43)c(=O)n2CCOC)CC1	-65.1
COc1ccc(N(C(C)=O)C2C=CS(=O)(=O)C2)c(OC)c1 (stereo not shown)	9.14
CN1CCN(C(CNS(=O)(=O)c2cccs2)c2cccnc2)CC1 (stereo not shown)	-21.4
O=c1[nH]c(C2CCN(S(=O)(=O)c3ccc(S(=O)(=O)NC4CC4)cc3)CC2)nc2c1nnn2Cc1ccc(F)cc1	3.81
COC(=NC1CCCC1)C(O)c1c[nH]c2ccccc12 (stereo not shown)	-1.61
COc1ccc(CN(CC(=O)NC2CCCC2)C(=O)c2ccc(-c3ccccc3)[nH]2)cc1	-19.9
CC(COc1ccccc1)N1CCC(CO)(CCc2ccccc2)CC1 (stereo not shown)	-80.3
Clc1c(CSc2nc3ccccc3o2)nc2ccccn12	-20.4
CCCCC(C(=O)O)C(C)CC(=O)Nc1nncs1 (stereo not shown)	13.1
COc1ccc(CN2CCN(CCCc3ccccc3)C(CCO)C2)c(O)c1 (stereo not shown)	-83.1

SMILES	hERG current change (%, negative = inhibition) at 10uM [%]
Cc1cc(C)n2nc(C(=O)NCc3ccco3)cc2n1	10.4
CCN1CCc2nc3ccccc3c(C(=O)Nc3ccc(F)cc3)c2C1	-74.5
COc1cc(NC(=O)Cn2cnc(S(=O)(=O)N3CCC(C)CC3)c2)cc(OC)c1OC	20.6
COc1ccc(NC2c3ccccc3C(=O)N2c2ccccn2)cc1Cl (stereo not shown)	-5.24
COC(=O)C1CN(C(=O)C(C)Oc2cccc(C)c2C)c2ccccc2O1 (stereo not shown)	-8.63
O=C(Nc1ccnn1C1CCN(Cc2ccccc2OCCO)CC1)c1cccc(F)c1	-34.8
COc1cc(OC)cc(C(=O)Nc2cccc(-c3ccc(N4CCOCC4)nn3)c2)c1	14.5
N=c1c(S(=O)(=O)c2ccc(Cl)cc2)cc2c(=O)n3ccccc3nc2n1Cc1cccnc1	-35.5
Cc1ccc2nc(C(O)C(O)c3nc4ccc(C)cc4[nH]3)[nH]c2c1 (stereo not shown)	-6.37
COCCN=c1scc(C)n1/N=C/C1CC2C=CC1C2 (stereo not shown)	-55
COc1ccc(Br)cc1C(=O)Nc1ccccc1-c1ccccc1	-2.5
CCCCCCn1c(N)c(C(=O)NCCN2CCOCC2)c2nc3ccccc3nc21	-8.61
CCOC(=O)SC1=N/C(=C\c2ccc(N(C)C)cc2)C(=O)S1	14.9
CC[n+]1c(/C=C(\C)SC)sc2ccccc21.COS(=O)(=O)[O-]	3.25
CCCN(CCC)CCCNC(=O)c1cn(-c2ccc(OC)cc2)c(=O)c2ccccc12	-48
CCN(CC)S(=O)(=O)c1cccc(C(=O)N/N=C/c2ccc(O)c(O)c2O)c1	11.4
COc1cccc(OC)c1C(=O)Nc1ccc(N2CCCC2)cc1	7.52
CCOC(=O)C1(Cc2cccc(Cl)c2)CCCN(C(=O)c2cccc(C)n2)C1 (stereo not shown)	-1.76
CC(=O)N1c2ccc(S(=O)(=O)N(C)CC(=O)NC3CCCC3)cc2CC1C (stereo not shown)	-23.1
Br.CCOC(=O)c1c(CSC(=N)N)n(C)c2cc(Br)c(OC(C)=O)cc12	-68.7
COc1cc(C(=O)N2CCN(CCCc3ccccc3)CC2)cc(OC)c1OC	-9.98
CCCc1nn(C)c2c(=O)[nH]c(-c3cc(S(=O)(=O)N(CCO)CCO)ccc3OCC)nc12	0.59
